Rows were chosen to be rich in hits. Some 7.3% of all compounds tested hit in one or more screens of this group.
FLuc counter – counter-screen for miR-21 project: firefly luciferase inhibitors or activators; 360,000 tested, 6.9% active; Potency, µM (series often up to 57.5 µM), for inactives: at the top dose activity change, negative = inhibition, most hits filed as inhibitors; purified FLuc, Km substrates, luminescence inhibition; AID 588342; P08659;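 further: plate controls were vehicle for no effect and reference inhibitor for full effect; nearly all actives have a fitted effect of over 55% in size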
Target sequence (P08659 whole entry, looked up): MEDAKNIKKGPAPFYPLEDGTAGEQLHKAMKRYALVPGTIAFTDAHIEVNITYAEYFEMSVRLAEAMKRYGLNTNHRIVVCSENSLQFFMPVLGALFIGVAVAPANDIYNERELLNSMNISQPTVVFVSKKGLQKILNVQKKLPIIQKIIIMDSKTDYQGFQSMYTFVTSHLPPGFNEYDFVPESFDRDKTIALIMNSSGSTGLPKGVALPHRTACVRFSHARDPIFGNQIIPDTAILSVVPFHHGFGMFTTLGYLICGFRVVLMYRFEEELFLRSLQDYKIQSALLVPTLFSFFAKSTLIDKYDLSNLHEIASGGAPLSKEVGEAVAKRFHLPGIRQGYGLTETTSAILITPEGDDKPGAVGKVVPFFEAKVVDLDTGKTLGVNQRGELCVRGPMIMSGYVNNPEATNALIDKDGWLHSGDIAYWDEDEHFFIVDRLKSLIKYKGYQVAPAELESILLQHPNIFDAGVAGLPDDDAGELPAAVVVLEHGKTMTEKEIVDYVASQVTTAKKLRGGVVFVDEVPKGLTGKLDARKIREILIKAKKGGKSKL
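Purified P. pyralis luciferase, 10 nM final, with Km-level 10 uM D-luciferin and 10 uM ATP in 50 mM Tris acetate pH 7.5, 10 mM Mg acetate, 0.01% Tween-20, 0.05% BSA; 6-point qHTS titration about 60 µM downward; luminescence read.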
Rab9 promoter act – activates the Rab9 promoter; Huh7 Rab9 promoter-luciferase reporter, luminescence, 24 h; 320,000 tested, 2.8% active; Potency, µM (doses to about 9.22 µM), inactives show at the top dose activation, negative = inhibition, actives largely listed as activators; AID 485297; further: % of control where 0% means no effect; nearly all actives have a fitted effect of over 60% in size
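Measured in stably transfected Huh7 cells bearing a Rab9 promoter–luciferase construct: 24 h compound treatment at 37 °C, followed by luminescence detection.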
NPC1 prom act – activators of NPC1 promoter; AID 485313; Huh7 NPC1 promoter luciferase reporter, 24 h; 320,000 tested, 2.4% active; Potency, µM (top dose mostly 9.22 µM), inactives show at the top dose activation, usual class: activators; further: % of control where 0% means no effect; nearly all actives have a fitted effect of over 60% in size
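NPC1 promoter–luciferase Huh7 cells; 24 h compound; luminescence.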
p53 reactivator – restores transcriptional activity of mutant p53. Potency, µM (highest dose often 92.2 µM), without a hit: top-dose activity change, positive = activation, hits mostly activators. H1299 p53-A138V BP100-luciferase reporter, luminescence, 24 h. 320,000 tested, 0.063% active; further: % of control where 0% means no effect; nearly all actives have a fitted effect of over 45% in size
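H1299 (p53-null), stable ts p53-A138V + BP100-Luc; 1000 cells/well, Opti-MEM/10% FBS; cpd 4 pt, 1:5; 24 h, 37 deg C, 5% CO2; detection reagent 10 min RT; luminescence.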
SMN2 splice up – enhancers of SMN2 splice variant expression | HEK293 SMN2-luciferase splicing reporter, luminescence, 30-36 h | Potency, µM (highest dose often 46.1 µM), for the others: at the highest dose activity change, positive = activation, usual class: activators | 210,000 tested, 2.8% active; further: % of control where 0% means no effect; nearly all actives have a fitted effect of over 55% in size
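HEK293 cells carry an SMN2 […]–luciferase reporter in which exon 7 inclusion puts luciferase in frame. Cells were plated 10-12 h before compound addition, then incubated 30-36 h at 37C. ONE-Glo luminescence was read; sodium butyrate at 4.5 mM final served as control.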
ELG1 genotoxic – induces genotoxicity in HEK293T cells with luciferase-tagged ELG1; HEK293T ELG1-luciferase reporter, luminescence, 16 h; Potency, µM (top dose mostly 46 µM), for inactives: at the top dose activity change, positive = activation, actives largely listed as activators; 330,000 tested, 1.3% active; AID 504466; further: % of control where 0% means no effect; nearly all actives have a fitted effect of over 60% in size
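HEK293T cells expressing luciferase-tagged ELG1 were treated with compound or DMSO for 16 hr at 37°C. Luciferase activity was then read after 30 min with ONE-Glo at room temperature; rising signal flags genetic stress.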
The depositor's hits bear a star; ? = inconclusive; . = no result given. The call rests on the fitted dose curve; in most records, active means well fitted curve in the direction sought with a large enough effect; inconclusive means small, poorly fitted or top-dose-only effect, or another doubt; inactive means no such curve, though single readings can be large; an effect the other way counts as inactive or inconclusive. Potency means the concentration at half of the fitted maximal effect.

SMILES	FLuc counter	Rab9 promoter act	NPC1 prom act	p53 reactivator	SMN2 splice up	ELG1 genotoxic
CCSC1=NC2(CCN(C(=O)NC3CCCCC3)CC2)N=C1c1ccc(C)c(C)c1	-16%	.	.	.	.	.
Brc1ccccc1-c1nnc(SCc2nc3ccccc3s2)o1	7.6µM*	?	22%	?	14µM*	?
COc1ccc(C(=O)Nc2cccc(OCc3cc(=O)n4c5c(sc4n3)CCCC5)c2)cc1OC	2.4µM*	.	.	.	-2%	.
O=C(NCCc1ccccc1)/C(=N\O)c1ccccc1	15µM*	4µM*	3.2µM*	?	?	?
CN(C)c1ccc(/C=C/C=C2/SC(=S)N(c3ccccc3)C2=O)cc1	4.8µM*	?	?	-2%	-65%	14%
O=C(/C=C/c1ccccc1)N1CCCN(C(=O)/C=C/c2ccccc2)CC1	?	5%	8%	-4%	-9%	3%
O=C(Nc1cc2c(cc1Br)OCCCO2)c1cccnc1	?	8%	20%	23%	.	?
O=C(CSc1ccc(-c2ccccn2)nn1)Nc1cccc(F)c1	13µM*	14%	7%	?	.	?
C=CCc1ccccc1OCC(O)CN1C(=O)c2ccccc2C1=O (configuration not stated)	-12%	3%	-3%	?	.	-2%
C=CCn1c(-c2ccccc2)c[nH]c1=S	27µM*	28%	24%	?	-2%	13µM*
CCOC(=O)c1cccc(NC(=O)N2CC(CC)Sc3ccccc32)c1 (configuration not stated)	0%	.	.	.	.	.
Oc1ccccc1-c1csc(-c2ccccc2)n1	5.4µM*	?	-5%	?	?	-11%
COc1ccc(C(=O)CCc2nc3ccccc3s2)cc1	19µM*	0%	15%	?	13%	15%
CN(C)c1ccc(C=C2C(=O)OC(C)(C)OC2=O)cc1	19µM*	-1%	-6%	1%	-28%	-7%
Cc1cc2n(n1)C(c1ccc(N(C)C)cc1)Nc1ccccc1-2 (configuration not stated)	30µM*	-7%	-2%	11%	1%	16%
COc1ccc(C=Nc2cccc3c(=O)[nH][nH]c(=O)c23)c2ccccc12	?	-4%	-3%	3%	-15%	1%
Cc1nn(-c2ccccc2)c(C)c1/C=N/NC(=O)c1cc(C2CC2)[nH]n1	17µM*	3%	3%	-7%	?	?
O=C(Nc1ccc2nc3n(c(=O)c2c1)CCCCC3)c1cccc(C(F)(F)F)c1	-15%	.	.	.	2%	.
N#Cc1c(NC(=O)c2nc3ncccn3n2)sc2c1CCCCC2	13µM*	4.5µM*	1.8µM*	?	7.9µM*	2.3µM*
COc1cc(/C=N/N(C)C)cc(Br)c1O	-1%	-7%	-4%	11%	.	-2%
N/C(=N\OC(=O)c1ccoc1)c1ccc(Br)cc1	6.7µM*	3.2µM*	2.5µM*	?	.	3.7µM*
Cc1cccc(C(=O)N/N=C/c2ccncc2)c1	?	-7%	3%	7%	7%	8%
Cn1c(CCc2ccc(N)cc2)nc2ccccc21	12µM*	1.6µM*	3.2µM*	1%	11µM*	?
O=C(c1cnccn1)N1CCC2(CC1)CN(Cc1nccs1)C2	.	.	.	.	-3%	.
CCOC(=O)CC(=O)COc1nc2cc3c(nc2o1)CCCC3	13µM*	18%	-3%	?	.	?
SMILES	FLuc counter	Rab9 promoter act	NPC1 prom act	p53 reactivator	SMN2 splice up	ELG1 genotoxic
Cc1cccn2cc(-c3ccc(F)cc3)nc12	2.4µM*	1.8µM*	1.1µM*	.	.	0.92µM*
CSc1ccccc1NC(=O)COc1ccc(Cl)cc1C	?	-2%	-1%	?	-4%	6%
CCOc1ccc(Nc2nc(Cc3nnc(SCC(N)=O)o3)cs2)cc1	15µM*	-1%	-2%	7%	-13%	5%
Cc1ccc(Cn2c(C(=O)O)c(CNCc3ccc(OC(C)C)cc3)c3ccc(C)cc32)cc1	0%	.	.	.	.	.
O=C(/C=C/c1ccc(F)cc1)c1cc(Br)ccc1O	?	10%	12%	5%	.	8%
Cc1cc(C)cc(C(=O)O/N=C(\N)c2ccc(Br)cc2)c1	-20%	?	?	2%	15%	1%
Cc1noc(C)c1COC(=O)c1ccc(-c2nc3ccccc3s2)s1	5.4µM*	3.5µM*	?	3%	10µM*	7.3µM*
c1ccc2c(Nc3nnc(-c4ccncc4)s3)cccc2c1	5.4µM*	?	?	13%	?	18%
O=C(Nc1ccsc1C(=O)O)c1ccccc1	24µM*	12%	6%	?	.	12%
CSC1=N/C(=C\c2ccc(F)cc2)C(=O)S1	-12%	0%	2%	-12%	-7%	-5%
Cc1ccc(OC(=O)c2cccc(S(=O)(=O)N(C)C)c2)c(-n2nc3ccccc3n2)c1	-17%	2.8µM*	3.5µM*	?	?	4.6µM*
Cc1ccc(C(=O)N/N=C/c2ccc(-c3cccc(C(F)(F)F)c3)o2)cn1	-2%	-17%	-34%	2%	.	1%
CC(=O)Nc1nc(-c2cccs2)cs1	?	29%	?	7%	-5%	1%
Cn1cccc1C(=O)OCc1csc(-c2ccccc2)n1	0.67µM*	1.1µM*	2.5µM*	?	11µM*	?
COc1ccc(-c2cc(C(=O)N3CCOCC3)no2)cc1	1.5µM*	0.45µM*	0.35µM*	15%	.	0.41µM*
COCCNC(=O)c1ccc2c(c1)ncn2-c1cccc(C)c1	?	1%	-2%	-3%	.	?
Cn1nccc1-c1cc(Cl)cc(Cl)c1O	-5%	-6%	-5%	-2%	.	-4%
COc1ccc(-c2c(C)nc3c(-c4ccccn4)cnn3c2N)cc1	0.54µM*	0.32µM*	0.32µM*	?	.	1.2µM*

High-throughput results (PubChem BioAssay)
